“And” between values parts separate entries of the source, which are not always exact repeats. Equal entries are not always repeated. A structure can be active in one record and inactive in another. The source made the active and inactive calls. Unless noted, calls come from the whole dose curve; as a rule, active = well fitted curve in the direction sought with a large enough effect in the repeat runs; inconclusive = weak or mixed curves; inactive = no such curve, though single readings can be large; an effect the other way counts as inactive or inconclusive.

Assay [1] is described as follows: qHTS assay to identify small molecule antagonists of the glucocorticoid receptor (GR) signaling pathway - cell viability counter screen (AID 720693). Note: nearly all actives have a fitted effect of over 55% in size.
A short description of assay [2]: qHTS assay for identifying genotoxic compounds that show differential cytotoxicity against isogenic chicken DT40 cell lines with known DNA damage response pathways - wild type cell line (AID 743012). Note: nearly all actives have a fitted effect of over 60% in size. Note: potency is the fitted concentration of half-maximal effect. In a few lines:
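Cells (DT40 wild type, 300/well) are treated with DMSO-dissolved compounds after a ~0.5 h pre-incubation and kept 40 h at 37 C/5% CO2. Viability is then measured by CellTiter-Glo luminescence following 30 min at room temperature.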
A general note: Quantitative high-throughput screening tests each substance at several concentrations.

A short description of assay [3]: qHTS assay for identifying genotoxic compounds that show differential cytotoxicity against isogenic chicken DT40 cell lines with known DNA damage response pathways - Rev3 mutant cell line (AID 743014). Note: nearly all actives have a fitted effect of over 55% in size. Note: potency is the fitted concentration of half-maximal effect.
The nature of assay [4]: qHTS assay for identifying genotoxic compounds that show differential cytotoxicity against isogenic chicken DT40 cell lines with known DNA damage response pathways - Rad54/Ku70 mutant cell line (AID 743015). Note: nearly all actives have a fitted effect of over 60% in size. Note: potency is the fitted concentration of half-maximal effect.
Assay [5] in a line: qHTS assay to identify small molecule antagonists of the androgen receptor (AR) signaling pathway - cell viability counter screen (AID 743033; note: nearly all actives have a fitted effect of over 45% in size).
A short description of assay [6]: qHTS assay to identify small molecule antagonists of the androgen receptor (AR) signaling pathway using the MDA cell line - cell viability counter screen (AID 743041; note: nearly all actives have a fitted effect of over 45% in size; note: potency is the fitted concentration of half-maximal effect). The gist of the method: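 R1881-driven MDA-kb2 AR-luc cells, 3,000/well, were dosed with library compounds for 16 h; cell health came from CellTiter-Fluor fluorescence in the reporter wells.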
Assay [7] can be described thus: qHTS assay to identify small molecule antagonists of the thyroid receptor (TR) signaling pathway - cell viability counter screen (AID 743064). Note: nearly all actives have a fitted effect of over 50% in size. Note: potency is the fitted concentration of half-maximal effect. In a few lines:
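Viability of T3-stimulated (1 nM final) GH3.TRE-Luc cells is measured by CellTiter-Fluor fluorescence after 23.5 h compound exposure at 37 °C plus 30 min reagent incubation.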

A short description of assay [8]: qHTS assay to identify small molecule antagonists of the thyroid receptor (TR) signaling pathway (AID 743065). Note: nearly all actives have a fitted effect of over 55% in size. Note: potency is the fitted concentration of half-maximal effect. The gist of the method: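 Antagonism measured as loss of luciferase signal in GH3 cells stably carrying a TRE-luciferase reporter, co-treated with compound and T3 (1 nM final) for 23.5 h at 37 C. Viability was read in the same well by CellTiter-Fluor.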

Assay [9] has as its system thyroid hormone receptor (rat, GH3 cells). Description: qHTS assay to identify small molecule agonists of the thyroid receptor (TR) signaling pathway (AID 743066; calls by dose curve).
A short description of assay [10]: qHTS assay to identify small molecule antagonists of the estrogen receptor alpha (ER-alpha) signaling pathway - cell viability counter screen (AID 743074; calls by dose curve;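 note: HEK293 cells carrying ER-alpha-UAS-bla reporter stimulated with 17beta-estradiol; nearly all actives have a fitted effect of over 45% in size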).
Assay [11] concerns the target Estrogen receptor (Homo sapiens) (UniProt P03372). Description: qHTS assay to identify small molecule agonists of the estrogen receptor alpha (ER-alpha) signaling pathway (AID 743075; calls by dose curve).
The target is the same in assay [12]. Nature of the assay: qHTS assay to identify small molecule agonists of the estrogen receptor alpha (ER-alpha) signaling pathway using the BG1 cell line (AID 743079). Note: nearly all actives have a fitted effect of over 20% in size.
Assay [13] can be described thus: qHTS assay to identify small molecule antagonists of the estrogen receptor alpha (ER-alpha) signaling pathway using the BG1 cell line (AID 743080; calls by dose curve;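 note: BG1 cells stimulated with 17beta-estradiol alongside compound; nearly all actives have a fitted effect of over 25% in size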). In a few lines: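 Luciferase inhibition measured with ONE-Glo after 30 min at RT in BG1Luc4E2 cells given test compounds and 17beta-estradiol for 21.5 h at 37 C; CellTiter-Fluor viability read in the same wells beforehand.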

Assay [14] is described as follows: qHTS assay to identify small molecule antagonists of the estrogen receptor alpha (ER-alpha) signaling pathway using the BG1 cell line - cell viability counter screen (AID 743081).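 Note: compound given together with 17beta-estradiol as the ER stimulus; nearly all actives have a fitted effect of over 45% in size.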 Note: potency is the fitted concentration of half-maximal effect.
A further assay concerns the target Aromatase (Homo sapiens) (UniProt P11511). Description: qHTS assay to identify aromatase inhibitors (AID 743083). Note: nearly all actives have a fitted effect of over 55% in size. Note: potency is the fitted concentration of half-maximal effect.
Assay [15] deals with Androgen receptor (Homo sapiens) (UniProt P10275). Description: qHTS assay to identify small molecule antagonists of the androgen receptor (AR) signaling pathway (AID 743035; active = well fitted inhibition curve with a large enough effect in the signal ratio in the repeat runs, not every such curve was filed as active; inconclusive = weak or mixed curves, or effect the other way; inactive = no such curve, though single readings can be large or run the other way; the % refers to the signal ratio). The gist of the method:
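Antagonism is scored as loss of R1881-driven beta-lactamase reporter expression in HEK293 cells carrying the reporter under a UAS element, after 16 h co-treatment at 37C and a 2 h room-temperature FRET substrate read.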

The target is the same in assay [16]. Nature of the assay: qHTS assay to identify small molecule agonists of the androgen receptor (AR) signaling pathway (AID 743036; active = well fitted activation curve with a large enough effect in the signal ratio in the repeat runs, with a control signal flat, not every such curve was filed as active; inconclusive = weak or mixed curves, or effect the other way; inactive = no such curve, though single readings can be large or run the other way; the % refers to the signal ratio). The gist of the method: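 Screening used 2,000 AR-bla HEK293 cells per well, treated 16 h at 37C with test compounds in DMSO alongside positive and DMSO-only controls; beta-lactamase activity was then read by LiveBLAzer B/G FRET fluorescence after 2 h at room temperature.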

Assay [17] has the same target. Description: qHTS assay to identify small molecule agonists of the androgen receptor (AR) signaling pathway using the MDA cell line (AID 743040; note: nearly all actives have a fitted effect of over 20% in size). The note with it: MDA-kb2 AR-luc cells, MMTV luciferase, 16 h; activity change: at 70.3 µM (top of the series), stronger effect = higher value. The gist of the method: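 After a 5 h incubation at 37C and 0% CO2, MDA-kb2 reporter cells were dosed with compounds in DMSO and kept 16 h under the same conditions. Luciferase activity was then read as luminescence with ONE-Glo.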

Assay [18] shares this target. Description: qHTS assay to identify small molecule antagonists of the androgen receptor (AR) signaling pathway using the MDA cell line (AID 743042; note: nearly all actives have a fitted effect of over 55% in size; note: potency is the fitted concentration of half-maximal effect). The gist of the method: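 Antagonist mode: compounds plus R1881 agonist added to MDA-kb2 AR-luc cells, incubated 16 h at 37C. Luciferase reporter luminescence quantified, with multiplexed CellTiter-Fluor readout for cell viability.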

In assay [19] the target is Estrogen receptor (Homo sapiens) (UniProt P03372). Description: qHTS assay to identify small molecule antagonists of the estrogen receptor alpha (ER-alpha) signaling pathway (AID 743069; active = well fitted curve in the direction sought with a large enough effect in the signal ratio in the repeat runs, not every such curve was filed as active; inconclusive = weak or mixed curves, or effect the other way; inactive = no such curve, though single readings can be large or run the other way; the % refers to the signal ratio; note: potency is the fitted concentration of half-maximal effect). The gist of the method:
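Compound effects are measured against 17beta-estradiol stimulation in HEK293 cells with a UAS-controlled beta-lactamase reporter for ER-alpha. Exposure lasts 18 hr at 37C; LiveBLAzer B/G FRET substrate follows for 2 hr at room temperature.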

Sequence of Aromatase (Homo sapiens) (P11511 whole entry, looked up): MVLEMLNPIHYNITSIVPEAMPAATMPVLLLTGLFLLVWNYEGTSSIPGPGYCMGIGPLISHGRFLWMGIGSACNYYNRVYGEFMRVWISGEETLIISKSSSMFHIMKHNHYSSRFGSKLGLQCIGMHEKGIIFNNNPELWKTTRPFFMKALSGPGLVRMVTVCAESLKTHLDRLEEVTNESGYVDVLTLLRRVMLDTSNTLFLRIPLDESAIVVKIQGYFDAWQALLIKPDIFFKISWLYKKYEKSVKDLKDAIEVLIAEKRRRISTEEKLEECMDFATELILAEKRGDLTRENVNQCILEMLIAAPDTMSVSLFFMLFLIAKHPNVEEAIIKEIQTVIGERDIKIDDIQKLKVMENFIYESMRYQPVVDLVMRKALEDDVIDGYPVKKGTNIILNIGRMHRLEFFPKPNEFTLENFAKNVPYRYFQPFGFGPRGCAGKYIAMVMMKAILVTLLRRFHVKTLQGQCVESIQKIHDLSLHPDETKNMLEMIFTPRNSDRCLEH
Sequence of Androgen receptor (Homo sapiens) (P10275 whole entry, looked up): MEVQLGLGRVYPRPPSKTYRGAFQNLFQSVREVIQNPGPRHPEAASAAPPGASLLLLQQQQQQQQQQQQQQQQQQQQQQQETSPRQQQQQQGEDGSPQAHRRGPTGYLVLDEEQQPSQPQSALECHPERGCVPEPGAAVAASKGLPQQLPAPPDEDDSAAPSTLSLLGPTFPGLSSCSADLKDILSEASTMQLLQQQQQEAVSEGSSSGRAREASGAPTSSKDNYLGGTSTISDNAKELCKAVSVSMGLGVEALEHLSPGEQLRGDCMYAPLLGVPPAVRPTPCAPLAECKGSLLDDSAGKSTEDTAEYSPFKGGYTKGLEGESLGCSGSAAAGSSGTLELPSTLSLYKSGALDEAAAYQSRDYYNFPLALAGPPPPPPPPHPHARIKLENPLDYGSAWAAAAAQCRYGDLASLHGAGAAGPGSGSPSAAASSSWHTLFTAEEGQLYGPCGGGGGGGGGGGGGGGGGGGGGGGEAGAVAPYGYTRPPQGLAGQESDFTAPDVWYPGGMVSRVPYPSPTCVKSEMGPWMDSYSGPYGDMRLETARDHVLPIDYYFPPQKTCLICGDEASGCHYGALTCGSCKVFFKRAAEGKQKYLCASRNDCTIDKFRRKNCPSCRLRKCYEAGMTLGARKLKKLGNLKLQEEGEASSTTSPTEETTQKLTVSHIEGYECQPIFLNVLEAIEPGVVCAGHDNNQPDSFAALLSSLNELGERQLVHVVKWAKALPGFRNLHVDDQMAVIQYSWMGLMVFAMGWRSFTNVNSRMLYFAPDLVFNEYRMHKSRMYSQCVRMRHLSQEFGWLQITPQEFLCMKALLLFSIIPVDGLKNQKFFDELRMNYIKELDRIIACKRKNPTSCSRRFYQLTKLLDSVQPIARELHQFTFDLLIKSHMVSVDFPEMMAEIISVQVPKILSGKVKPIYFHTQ
Sequence of Estrogen receptor (Homo sapiens) (P03372 whole entry, looked up): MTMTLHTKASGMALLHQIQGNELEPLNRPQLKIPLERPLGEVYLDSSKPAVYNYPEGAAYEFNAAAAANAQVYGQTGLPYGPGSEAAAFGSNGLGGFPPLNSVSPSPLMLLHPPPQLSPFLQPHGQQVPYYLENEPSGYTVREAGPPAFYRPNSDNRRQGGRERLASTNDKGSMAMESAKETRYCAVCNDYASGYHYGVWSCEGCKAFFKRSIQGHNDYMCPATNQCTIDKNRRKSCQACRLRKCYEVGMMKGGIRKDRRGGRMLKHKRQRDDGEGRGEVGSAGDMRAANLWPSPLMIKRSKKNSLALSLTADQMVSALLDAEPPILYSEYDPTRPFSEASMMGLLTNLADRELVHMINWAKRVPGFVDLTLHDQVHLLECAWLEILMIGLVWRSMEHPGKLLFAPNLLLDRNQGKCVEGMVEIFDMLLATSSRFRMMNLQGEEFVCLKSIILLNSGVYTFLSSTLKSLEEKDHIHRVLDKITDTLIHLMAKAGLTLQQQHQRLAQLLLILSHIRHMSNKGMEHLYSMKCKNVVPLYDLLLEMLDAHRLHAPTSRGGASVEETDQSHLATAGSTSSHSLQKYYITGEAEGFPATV

Consider `O=P(O)(O)CCCl`, for which the Potency result in assay [1], in [2], in assay [3], in [4], in assay [5] and in [6] was “inactive” throughout. In addition, the Potency result in assay [7], in assay [8], in assay [9], in [10], in assay [11] and in [12] was “inactive” throughout. The Potency result (in [13]; in assay [14]; with Aromatase (Homo sapiens)) was “inactive” each time.
With `CCCCCCCCOC(=O)c1ccccc1C(=O)OCCCCCCCC`, the Potency result in assay [1], in assay [2], in assay [3], in assay [4], in assay [5] and in assay [15] was “inactive” throughout. For the same compound, the Potency entry in [16], in [17], in assay [6], in assay [18], in [7] and in [8] was “inactive” throughout. For the same compound, the Potency result in [9], in assay [10], in [11], in [12], in assay [13] and in assay [14] was “inactive” throughout. For the same compound, the Potency entry with Aromatase (Homo sapiens) is “inactive”.
As for `c1ccc(NNc2ccccc2)cc1`, the Potency result in [1], in assay [5], in assay [6], in assay [7], in [9] and in [10] was “inactive” each time. Besides, the Potency entry in [14] is “inactive”. Further, the Potency result in assay [2] is “inactive and 30.6 µM (active)”; in assay [3], 24.3 µM (active); in assay [4], “inactive and 27.3 µM (active)”; in assay [8], 68.6 µM (active).
On to `CCOCN(C(=O)CCl)c1c(C)cccc1CC`, for which the Potency entry in assay [1], in assay [5], in assay [6], in assay [7], in assay [9] and in assay [10] was “inactive” in each case. Moreover, the Potency entry in assay [11], in assay [12], in [13] and in assay [14] was “inactive” in each case. Besides, the Potency in assay [2] is 51.4 µM (active) and 17.2 µM (active); in [3] it was 7.27 µM (active) and 6.11 µM (active); in assay [4], 20.5 µM (active) and 7.7 µM (active); in [8], 64.8 µM (active) and 61.1 µM (active); in assay [19] it was 24.5 µM [inconclusive] (active); in the assay with Aromatase (Homo sapiens) it was 28.9 µM (active) and 54.5 µM (active).
`Nc1ccncc1`: the Potency result in [1], in [2], in [3], in [4], in assay [5] and in [15] was “inactive” in each case. Besides, the Potency entry in assay [16], in assay [17], in assay [6], in assay [18], in assay [7] and in assay [8] was “inactive” each time. Besides, the Potency result in [9], in [10], in assay [11], in assay [12], in assay [13] and in assay [14] was “inactive” each time. In the assay with Aromatase (Homo sapiens), the Potency result is “inactive”.
With `O=[N+]([O-])c1ccc(O)c([N+](=O)[O-])c1`, the Potency entry in assay [1], in assay [2], in [3], in [5], in [17] and in [9] was “inactive” throughout. For the same compound, the Potency entry (in assay [11]; in the assay with Aromatase (Homo sapiens)) was “inactive” throughout. The Potency is 54.5 µM (active) in assay [4]; 30.8 µM (active) and 61.1 µM (active) in assay [6]; 61.1 µM (active) in assay [18]; 61.1 µM (active) in [7]; 30.8 µM (active) and 30.6 µM (active) in assay [14].
Take `CNC(=O)N(C)c1nnc(C(C)(C)C)s1`: the Potency result in assay [1], in assay [2], in assay [3], in assay [4], in assay [5] and in assay [6] was “inactive” each time. Moreover, the Potency result in [7], in assay [8], in assay [9], in assay [10], in [11] and in assay [12] was “inactive” throughout. Also, the Potency entry (in assay [13]; in assay [14]; with Aromatase (Homo sapiens)) was “inactive” throughout.

The values are drawn from PubChem BioAssay (Tox21).
